# From PubChem BioAssay
# Most compounds without a hit are left out; they make up all but 11% or so of the library.
# HEK293 tox: HEK 293 cell cytotoxicity. Potency, µM (titrated, usually from 115 µM), for the others: at the highest dose activity change, negative = cytotoxicity, most hits filed as inhibitors. HEK 293 viability, ATP luminescence (CellTiter-Glo), 48-72 h. AID 1345083. 94,000 compounds, 6.6% hits; further: nearly all actives have a fitted effect of over 60% in size
#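 HEK 293 seeded at 250 cells/well receive compound via pintool. After 48 or 72 hr at 37 degree Celsius, 5% CO2 and 95% humidity, CellTiter-Glo is dispensed and luminescence read following 10 min at room temperature.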
# Luciferase inh: blocks purified firefly luciferase enzyme activity. purified P. pyralis luciferase, luminescence, biochemical. Potency, µM (doses to about 115 µM), most hits filed as inhibitors. P08659. 76,000 compounds, 2.5% hits; further: nearly all actives have a fitted effect of over 65% in size
# Target sequence (P08659 whole entry, looked up): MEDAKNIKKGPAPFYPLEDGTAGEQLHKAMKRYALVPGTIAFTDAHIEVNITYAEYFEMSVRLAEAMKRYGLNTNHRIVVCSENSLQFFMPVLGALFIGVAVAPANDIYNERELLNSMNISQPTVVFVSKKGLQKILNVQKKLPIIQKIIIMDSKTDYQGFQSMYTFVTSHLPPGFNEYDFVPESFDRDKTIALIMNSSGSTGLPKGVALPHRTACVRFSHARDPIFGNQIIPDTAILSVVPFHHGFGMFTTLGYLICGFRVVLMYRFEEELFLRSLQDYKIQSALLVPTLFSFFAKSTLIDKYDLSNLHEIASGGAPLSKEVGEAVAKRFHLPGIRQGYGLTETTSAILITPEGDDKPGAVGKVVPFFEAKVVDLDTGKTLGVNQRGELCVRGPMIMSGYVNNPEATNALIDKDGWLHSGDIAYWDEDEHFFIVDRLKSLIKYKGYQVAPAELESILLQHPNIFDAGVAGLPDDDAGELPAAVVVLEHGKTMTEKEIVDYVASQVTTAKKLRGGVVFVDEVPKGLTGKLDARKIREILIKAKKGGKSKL
#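 Cell-free enzyme assay, 10nM P. pyralis luciferase, luciferin and ATP each at 10uM. Inhibition profiled over a 6-point titration, read as luminescence.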
# 3T3 cytotox: kills NIH 3T3 cells. NIH 3T3 viability, CellTiter-Glo ATP luminescence, 48-72 h. AID 1345082. 94,000 compounds, 4.3% hits. Potency, µM (top dose mostly 96.7 µM), inactives show at the highest dose activity change, negative = cytotoxicity, usual class: inhibitors; further: nearly all actives have a fitted effect of over 55% in size
#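 Cytotoxicity was measured by CellTiter-Glo ATP luminescence after 48 or 72 h compound exposure at 37 °C. Mouse NIH 3T3 fibroblasts were seeded at 400 cells/well and dosed by 23 nL pin transfer.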
# hNpr1 antagonist: blocks ANP-stimulated signaling of human Npr1 receptor; P16066; HEK293 hNpr1 GloSensor cGMP, ANP-stimulated luminescence; Potency, µM (titrated, usually from 46.3 µM), without a hit: top-dose activity change, negative = inhibition, hits mostly inhibitors; 76,000 compounds, 1.6% hits; AID 1347048; calls by dose curve; further: nearly all actives have a fitted effect of over 60% in size
#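 Compound pre-incubated 30 min at room temperature on GloSensor-loaded HEK293 cells stably carrying hNpr1 and the pGS-40F cGMP biosensor. Stimulation uses hNppA at 0.1 nM final; luminescence is taken at baseline and 20 min post-agonist.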
# * hit, by the source's call; i = inactive; ? = inconclusive; · = no result shown; [ ] = another dose, or the depositor's remark. Unless noted, the call rests on the fitted dose curve; in most records, active means well fitted curve in the direction sought with a large enough effect; inconclusive means small, poorly fitted or top-dose-only effect, or another doubt; inactive means no such curve, though single readings can be large; an effect the other way counts as inactive or inconclusive. On the % scale 0 is the no-effect control and ±100 the full control effect; potency means the concentration at half of the fitted maximal effect.
SMILES,HEK293 tox,Luciferase inh,3T3 cytotox,hNpr1 antagonist
COC(=O)c1ccc(NC(=O)CCn2ccn3nc4c(c3c2=O)CCCC4)cc1,-23%,i,-1%,-2%
O=C(NCCc1ccc(Cl)cc1)c1nc(-c2cccnc2)c2ccccn12,32µM*,i,40µM*,-3%
COc1ccc(-c2cc(N3CCCN(C(=O)c4cc(OC)cc(OC)c4)CC3)n[nH]2)cc1,?,i,-25%,-15%
COc1ccc(-c2ccc(C(=O)N[C@@H]3COCC[C@H]3OC)o2)cc1,-20%,35µM*,-29%,-2%
O=C(NCc1ccccc1)N1CC(Oc2cccc(-c3nc(-c4ccccc4)no3)c2)C1,18µM*,i,?,-20%
Cc1ccc(NC(=O)c2ccc3c(c2)N(C)C2CCCCCN2C3=O)cc1F (stereo not drawn),32µM*,i,?,0%
Cc1cc(C)cc(Nc2nc(C)cc(=O)n2CC(=O)Nc2cccc(Br)c2)c1,?,i,?,-22%
O=C(NCc1ccc(Cl)cc1)c1cc(-c2ccccc2)c2nncn2n1,-4%,·,-8%,·
CCc1ccc(NC(=O)c2ccc3c(c2)N(C)C2CCCCCN2C3=O)cc1 (stereo not drawn),?,?,i,-14%
CC(=O)NC1CCN(c2ccnc3ccnn23)C1 (stereo not drawn),-11%[172 µM],·,-10%[138 µM],·
COc1ccc(-c2nc(C)nc3c2CN(C(=O)c2ccccc2Cl)CC3)cc1,-1%,·,-11%,·
COc1cccc(Nc2cc(-c3cccs3)nc3c(C)noc23)c1,100µM*,i,79µM*,-10%[70.6 µM]
CCN1C(=O)C2(CCN(S(=O)(=O)c3ccc(C(C)C)cc3)CC2)c2ccccc21,?,i,-22%,2%
COCC(=O)N[C@H]1C[C@@H](Cc2cc(-c3ccc(OC)cc3)on2)C1(C)C,35µM*,?,56µM*,-14%[70.6 µM]
Cc1noc2c(-c3ccc(CO)cc3)cc(-c3cccs3)nc12,40µM*,i,22µM*,-3%[70.6 µM]
Cc1noc2c(NC3CCC(O)CC3)cc(-c3cccs3)nc12 (stereo not drawn),?,i,28µM*,0%[70.6 µM]
COc1ccccc1CN1CC(c2noc(-c3ccc(C)cc3C)n2)CC1=O (stereo not drawn),40µM*,i,?,-16%
Cn1ncc2c(C(=O)NCCCNC(=O)OC(C)(C)C)cc(-c3ccccc3F)nc21,45µM*,·,?,·
CC(=O)N1CCN(c2nc(-c3c(C)noc3C)cc3cc(CN(C)C)oc23)CC1,-19%[172 µM],i,?,6%[70.6 µM]
CCCNC(=O)c1cccc2c1CCN2C(=O)Nc1ccc(OC)cc1,?,0.35µM*,?,5µM*
O=[S+]([O-])(NC1CCN(Cc2cccc(-c3cccs3)c2)CC1)c1ccccc1,45µM*,·,40µM*,·
CN1CCC(NC(=O)C(C)(C)Oc2nn(CCOc3ccccc3)c3ccccc23)CC1,89µM*,i,40µM*,0%[70.6 µM]
CNC(=O)c1cc(C2CC2)nc2onc(C3CCCN(C(=O)Cc4ccc(F)cc4)C3)c12 (stereo not drawn),?,·,-21%,·
COCCCn1c(=O)c(C(=O)NCC2CC2)nc2cccnc21,-2%[172 µM],·,-10%[138 µM],·
CC(C)n1cc2cc(C(=O)N3CCN(Cc4ccc5c(c4)OCO5)CC3)sc2c1,?,i,-23%,-9%
SMILES,HEK293 tox,Luciferase inh,3T3 cytotox,hNpr1 antagonist
COc1cccc(N2C(=O)NC(=NC3CCCC3)C23CCCN(CCC(C)C)C3)c1 (stereo not drawn),?,·,32µM*,·
Cn1ccnc1CNC(=O)CC(c1cccc(O)c1)c1ccccc1Cl (stereo not drawn),1%,i,i,0%
O=C1Cc2c(-c3cccc(N4CCOCC4)c3)n[nH]c2CN1Cc1ccccn1,-34%[172 µM],i,?,-4%[70.6 µM]
Cc1cnc(C(=O)N2Cc3ccccc3OC3(CCN(C(C)C)CC3)C2)cn1,i,·,-14%,·
O=C(NCCc1ccccc1)N1CCc2nnc(C3CC3)n2CC1,1%,·,-9%,·
CC(C)N1C(=O)CO[C@H]2CCN(Cc3ccccc3)CC[C@@H]21,?,i,?,?
